These results are taken from the supplement of paper PMC9023506.

Counter-ions that a name gives are not always drawn.

Common to all, as to details: 10 µM; exposure time: 3 h pre-incubation + 3 h imaging
Assay [1] has as its system Danio rerio larvae (5 dpf). Put plainly: optomotor response to red moving lines, difference vs DMSO (percentage points (treated minus DMSO)); higher = more of the behaviour than the DMSO vehicle control. The method, boiled down:
(§1)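 5-dpf wild-type zebrafish larvae in 96-well ProxiPlates were exposed to library drugs at 10 µM (diluted 1000× from DMSO stocks into egg water). There were 48 larvae per drug, exposed 3 h before and 3 h during imaging at 28.5 °C. Images taken every 6 s covered a 3-h program of rest, moving coloured lines and acoustic pulses, and an ImageJ macro scored movement and upper-half location. Each behaviour score is the treated-group mean minus the DMSO vehicle mean, in percentage points.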

Assay [2] deals with Danio rerio larvae (5 dpf). The assay is described as follows: optomotor response to blue moving lines, difference vs DMSO (percentage points (treated minus DMSO)); higher = more of the behaviour than the DMSO vehicle control. In outline: as §1
Assay [3] deals with Danio rerio larvae (5 dpf). Put plainly: startle response to 20-s acoustic pulses, difference vs DMSO (percentage points (treated minus DMSO)); higher = more of the behaviour than the DMSO vehicle control. In outline: as §1
The test system of assay [4] is Danio rerio larvae (5 dpf). Put plainly: optomotor response to fast red moving lines, difference vs DMSO (percentage points (treated minus DMSO)); higher = more of the behaviour than the DMSO vehicle control. The method, boiled down: as §1
Assay [5] has as its system Danio rerio larvae (5 dpf). The assay is described as follows: activity during first hour (no stimuli), difference vs DMSO (percentage points (treated minus DMSO)); higher = more of the behaviour than the DMSO vehicle control. In outline:
as §1

Assay [6] concerns Danio rerio larvae (5 dpf). Put plainly: excitability to 1-s acoustic pulses, difference vs DMSO (percentage points (treated minus DMSO)); higher = more of the behaviour than the DMSO vehicle control. The method, boiled down: as §1
For assay [7], the system named is Danio rerio larvae (5 dpf). Put plainly: activity during period 15 (no stimuli), difference vs DMSO (percentage points (treated minus DMSO)); higher = more of the behaviour than the DMSO vehicle control. The method, boiled down: as §1
Assay [8] deals with Danio rerio larvae (5 dpf). The assay is described as follows: optomotor response to green moving lines, difference vs DMSO (percentage points (treated minus DMSO)); higher = more of the behaviour than the DMSO vehicle control. In outline:
as §1

Assay [9] deals with Danio rerio larvae (5 dpf). The assay is described as follows: habituation to 1-s acoustic pulses, difference vs DMSO (percentage points (treated minus DMSO)); higher = more of the behaviour than the DMSO vehicle control. In outline:
as §1

`CCC(=O)O[C@]1(C(=O)SCF)[C@H](C)C[C@H]2[C@@H]3C[C@H](F)C4=CC(=O)C=C[C@]4(C)[C@@]3(F)[C@@H](O)C[C@@]21C` [Fluticasone propionate]: in assay [1], the “optomotor response to red moving lines” value was -12.2.

In the case of `COC(=O)C1=C(C)NC(C)=C(C(=O)OC(C)C)C1c1cccc2nonc12` (stereo not given) [Isradipine], in assay [1], the “optomotor response to red moving lines” value is -7.63. Moreover, the “optomotor response to blue moving lines” value in assay [2] was -11.3. Besides, the “startle response to 20-s acoustic pulses” value in assay [3] was -10.3. In [4], the optomotor response was -16.6.

Consider `COc1cc([C@@H]2c3cc4c(cc3[C@@H](O[C@@H]3O[C@@H]5CO[C@@H](C)O[C@H]5[C@H](O)[C@H]3O)[C@H]3COC(=O)[C@H]23)OCO4)cc(OC)c1O` [Etoposide], for which the “optomotor response to red moving lines” value in [1] amounted to 2.25.

`CCCN(CCc1cccs1)[C@H]1CCc2c(O)cccc2C1` [Rotigotine hydrochloride]: the “activity during first hour” value in assay [5] is -26.8. Moreover, in assay [3], the “startle response to 20-s acoustic pulses” value is -4.68.

Take `CS(=O)(=O)CCNCc1ccc(-c2ccc3ncnc(Nc4ccc(OCc5cccc(F)c5)c(Cl)c4)c3c2)o1` [Lapatinib]: the “excitability to 1-s acoustic pulses” value in [6] was 14.5. Moreover, the “activity during first hour” value in [5] is -5.32.

In the case of `NC(=O)c1ncn([C@@H]2O[C@H](CO)[C@@H](O)[C@H]2O)n1` [Ribavirin], the “excitability to 1-s acoustic pulses” value in assay [6] was -0.206. Further, the “activity during first hour” value in assay [5] turned out to be 1.58.

In the case of `CCc1ccc(CCOc2ccc(CC3SC(=O)NC3=O)cc2)nc1` (stereo not given) [Pioglitazone hydrochloride], the “optomotor response to red moving lines” value in assay [1] was -7.97.

On to `O=c1[nH]c(=O)n([C@H]2C[C@H](O)[C@@H](CO)O2)cc1C(F)(F)F` [Trifluorothymidine], for which, in assay [5], the “activity during first hour” value is 1.96. In addition, in [2], the “optomotor response to blue moving lines” value turned out to be 6.73. In [3], the “startle response to 20-s acoustic pulses” value was determined as 1.37. In addition, the optomotor response in assay [4] is -0.769.

Consider `OCCN1C[C@H](O)[C@@H](O)[C@H](O)[C@H]1CO` [Miglitol], for which, in assay [7], the “activity during period 15” value was -4.45. Further, in assay [5], the “activity during first hour” value was -1.33. In [4], the optomotor response was -3.78.

Turning to `CC1(C)O[C@@H]2[C@@H](CO[C@@]3(COS(N)(=O)=O)OC(C)(C)O[C@@H]23)O1` [Topiramate], the “excitability to 1-s acoustic pulses” value in [6] is 4.36. For the same compound, in [5], the “activity during first hour” value amounted to 10.7. In addition, in assay [8], the “optomotor response to green moving lines” value is -1.84.

Turning to `COc1ccc(-c2ccc3cc(C(=O)O)ccc3c2)cc1C12CC3CC(CC(C3)C1)C2` [Adapalene], the “habituation to 1-s acoustic pulses” value in assay [9] worked out at 2.52. Moreover, the “optomotor response to red moving lines” value in [1] is -12.7. Moreover, the “optomotor response to blue moving lines” value in assay [2] was -1.19. Also, the “optomotor response to green moving lines” value in assay [8] is -2.82. Also, the “startle response to 20-s acoustic pulses” value in assay [3] amounted to 0.11.

As for `Cc1cccc(C)c1OCC(C)N` (stereo not given) [Mexiletine hydrochloride], in [2], the “optomotor response to blue moving lines” value was 7.61. Besides, the optomotor response in assay [4] is 0.599.

For the compound `CN(CCOc1ccc(CC2SC(=O)NC2=O)cc1)c1ccccn1` (stereo not given) [Rosiglitazone], in [6], the “excitability to 1-s acoustic pulses” value is 15. Moreover, the “optomotor response to green moving lines” value in [8] was 1.76. For the same compound, the optomotor response in [4] is -14.3.

With `CC#C[C@]1(O)CC[C@H]2[C@@H]3CCC4=CC(=O)CCC4=C3[C@@H](c3ccc(N(C)C)cc3)C[C@@]21C` [Mifepristone], in assay [6], the “excitability to 1-s acoustic pulses” value turned out to be 5.32. Further, the “activity during period 15” value in assay [7] is -2.26. Besides, the “optomotor response to green moving lines” value in assay [8] stood at 11. The “startle response to 20-s acoustic pulses” value in assay [3] stood at 0.769.

Consider `CNC(=O)c1ccccc1Sc1ccc2c(/C=C/c3ccccn3)n[nH]c2c1` [Axitinib], for which the “optomotor response to green moving lines” value in assay [8] was 2.99.

Take `CCCCCCCCc1ccc(CCC(N)(CO)CO)cc1`: the “habituation to 1-s acoustic pulses” value in assay [9] was 3.87. For the same compound, the “optomotor response to blue moving lines” value in [2] is -1.76. Further, the “optomotor response to green moving lines” value in assay [8] is -1.15.

Regarding `CCN(Cc1ccncc1)C(=O)C(CO)c1ccccc1` (stereo not given) [Tropicamide], in [8], the “optomotor response to green moving lines” value was -4.16.

On to `Nc1nc(F)nc2c1ncn2[C@@H]1O[C@H](CO)[C@@H](O)[C@@H]1O` [Fludarabine], for which the “excitability to 1-s acoustic pulses” value in assay [6] worked out at 3.42. Further, the “optomotor response to blue moving lines” value in assay [2] is -12. In addition, in assay [4], the optomotor response was -4.77.

Take `Cn1cnc([N+](=O)[O-])c1Sc1ncnc2[nH]cnc12` [Azathioprine]: the “optomotor response to blue moving lines” value in assay [2] was found to be 9.74. For the same compound, in [3], the “startle response to 20-s acoustic pulses” value was -1.29.

As for `OCc1cc(C(O)CNCCCCCCOCCCCc2ccccc2)ccc1O` (stereo not given) [Salmeterol xinafoate], in assay [2], the “optomotor response to blue moving lines” value is -3.67. Moreover, the “optomotor response to green moving lines” value in assay [8] was -6.89. Moreover, the “startle response to 20-s acoustic pulses” value in assay [3] is -5.23.

Regarding `COc1cc2nccc(Oc3ccc(NC(=O)C4(C(=O)Nc5ccc(F)cc5)CC4)cc3)c2cc1OC`, in assay [2], the “optomotor response to blue moving lines” value was -8.79. For the same compound, in assay [3], the “startle response to 20-s acoustic pulses” value was -5.31.

In the case of `Cc1nnc(C(C)C)n1C1C[C@H]2CC[C@@H](C1)N2CC[C@H](NC(=O)C1CCC(F)(F)CC1)c1ccccc1` (stereo in doubt) [Maraviroc], the “habituation to 1-s acoustic pulses” value in [9] was found to be 2.48. Also, the “excitability to 1-s acoustic pulses” value in assay [6] was found to be 8.65. The “optomotor response to green moving lines” value in [8] worked out at 3.11.

As for `CC(C)N(CCCCOCC(=O)NS(C)(=O)=O)c1cnc(-c2ccccc2)c(-c2ccccc2)n1` [Selexipag], in assay [7], the “activity during period 15” value was determined as 6.35. Further, in assay [8], the “optomotor response to green moving lines” value was -4.69.

On to `CN1CCN(CCCN2c3ccccc3Sc3ccc(Cl)cc32)CC1` [Prochlorperazine dimaleate], for which, in [9], the “habituation to 1-s acoustic pulses” value was -7.34. Also, the “excitability to 1-s acoustic pulses” value in assay [6] was 23.6. In addition, in [2], the “optomotor response to blue moving lines” value is 12.2.

In the case of `CC(C)(C)NC(=O)[C@@H]1C[C@@H]2CCCC[C@@H]2CN1C[C@@H](O)[C@H](Cc1ccccc1)NC(=O)[C@H](CC(N)=O)NC(=O)c1ccc2ccccc2n1` [Saquinavir mesylate], in assay [9], the “habituation to 1-s acoustic pulses” value was -0.0249. The “excitability to 1-s acoustic pulses” value in assay [6] came to 9.21. Besides, the “optomotor response to blue moving lines” value in assay [2] was -2.78.

For the compound `C[C@]12CC[C@@H]3c4ccc(O)cc4C[C@@H](CCCCCCCCC[S+]([O-])CCCC(F)(F)C(F)(F)F)[C@H]3[C@@H]1CC[C@@H]2O` (stereo not given in full), in [6], the “excitability to 1-s acoustic pulses” value came out at 2.14. Further, the “activity during period 15” value in [7] was determined as 4.53. The “optomotor response to green moving lines” value in [8] was -7.68.

As to `CN1CC2c3ccccc3Oc3ccc(Cl)cc3C2C1` (stereo not given) [Asenapine maleate], the “habituation to 1-s acoustic pulses” value in assay [9] is -9.25. The “activity during period 15” value in assay [7] is 40.8. Besides, in assay [8], the “optomotor response to green moving lines” value is -9.85. In assay [3], the “startle response to 20-s acoustic pulses” value was -6.44.
